# Only some compounds are listed: those with a hit (about 3.4% of all), similar ones and a draw of the others.
# MITF primary: human MITF inhibition, primary screen; 650,000 compounds, 0.91% hits; O75030; inhibition, % at 2.6 µM; AlphaScreen MITF homodimerization, bead proximity signal; in the data active = inhibition above about 50%;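 note: 0% = vehicle wells with protein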
# GPR151 activ: human GPR151 activation; Q8TDV0; PathHunter beta-arrestin GPR151 cells, luminescence; activation, % at 11.2 µM; 650,000 compounds, 1% hits; in the data active = activation above about 4.9%;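 note: 0% = median of compound wells and 100% = cells with positive control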
# Target sequence (Q8TDV0 whole entry, looked up): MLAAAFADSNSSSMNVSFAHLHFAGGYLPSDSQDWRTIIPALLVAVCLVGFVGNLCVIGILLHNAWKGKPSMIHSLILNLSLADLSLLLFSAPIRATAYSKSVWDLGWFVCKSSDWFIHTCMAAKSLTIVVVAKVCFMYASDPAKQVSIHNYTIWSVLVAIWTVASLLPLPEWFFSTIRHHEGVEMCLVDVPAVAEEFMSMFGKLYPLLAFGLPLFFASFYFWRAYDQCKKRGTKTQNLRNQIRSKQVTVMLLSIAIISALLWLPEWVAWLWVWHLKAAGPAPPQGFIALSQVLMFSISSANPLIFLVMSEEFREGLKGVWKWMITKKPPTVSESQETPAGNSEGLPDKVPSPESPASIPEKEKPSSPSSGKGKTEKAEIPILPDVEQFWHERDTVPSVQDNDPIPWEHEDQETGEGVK
# FBW7 act: human FBW7 E3 ligase activation, primary screen. Q969H0. AlphaScreen FBW7–phospho-cyclin E peptide binding, activator screen. normalized activity (activation), % at 26.1 µM. 650,000 compounds, 0.13% hits. AID 1259310; in the data active = normalized activity above about 1.9%;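 note: purified mutant Fbw7 with reduced substrate affinity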
# TEAD-YAP inh: TEAD-YAP interaction inhibition | HEK-TIYL cells, TEAD-Gal4/YAP UAS-luciferase luminescence | inhibition, % at 9.12 µM | 640,000 compounds, 1.4% hits | AID 1259422; in the data active = inhibition above about 32%;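 note: 0% = median of test compound wells and 100% = reference inhibitor wells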
# * marks the source's active call; other numbers are inactive results.
SMILES,MITF primary,GPR151 activ,FBW7 act,TEAD-YAP inh
CC1CCc2nc(NC(=O)c3ccco3)sc2C1 (configuration not stated),-4,-7,0,74*
COc1ccc(Nc2ccnc3c(-c4cccc(CO)c4)cnn23)cn1,5,-3,0,98*
CCc1ccc(CN2CCN(S(C)(=O)=O)CC2)cc1,41,1,0,16
Cc1cc(C=C2C(=O)N(C)C(=S)N(C)C2=O)c(C)n1-c1ccc(Cl)c(C(=O)O)c1,68*,-1,0,3
COc1ccc(O)c(C(=O)CC(=O)c2ccc(F)cc2)c1,8,-8,0,51*
O=C(O)c1c[nH]c2ccc(S(=O)(=O)N3CCCc4ccccc43)cc2c1=O,1,1,0,48*
O=C(c1cc(-c2ccc3c(c2)OCO3)on1)N1CCCC1,-14,-2,0,41*
FC(F)(F)c1cccc(CNc2ccnc(Nc3ccc(-n4ccnc4)cc3)n2)c1,7,3,0,36*
O=C(O)CCCC(=O)N1CCC(N2CCN(c3ccc(F)cc3)CC2)CC1,23,0,0,-5
O=C(NCc1ccccn1)C(=O)N/N=C/c1ccc(Br)cc1,-24,0,0,6
CC(=O)c1c(C)[nH]c(C(=O)COC(=O)c2ccc3c(=O)n4c(nc3c2)CCCCC4)c1C,3,2,0,4
CCN(CC)S(=O)(=O)c1cccc(C(=O)N/N=C/c2ccc(O)c(O)c2O)c1,61*,2,-1,-6
COc1ccc(/C=C/c2nc3ccccc3[nH]2)cc1,1,-6,0,88*
COc1ccc(/C=C2\SC(=Nc3cccc(O)c3)NC2=O)cc1OC,3,1,0,43*
COc1ccccc1Cc1noc(-c2ccc(I)cc2)n1,-26,-1,0,-9
COCCCNC(=O)CC(=O)N/N=C/c1ccccc1OCc1ccccc1,4,0,0,-1
Cc1ccc(S(=O)(=O)N2CCc3ccc(NC(=O)C(C)(C)C)cc3C2)cc1,23,0,0,-1
O=C(NC1CCCCC1)C(=S)NC1CCCC1,10,-1,1,-55
Oc1ccc(Br)cc1CNc1nc2ccccc2[nH]1,74*,0,0,-10
CC(C)C1CCC(Nc2ncc(-c3cccc(C(=O)NCCN(C)C)c3)n3ccnc23)CC1 (configuration not stated),9,1,-1,39*
O=C(N(c1cccc(C(F)(F)F)c1)C1C=CS(=O)(=O)C1)C(Cl)(Cl)Cl (configuration not stated),-3,-1,0,53*
Nc1ccc(Oc2ccc3c(c2)C(=O)N(c2cccc(C(F)(F)F)c2)C3=O)cc1,11,2,1,17
CCCCNc1ncnc2sc(C)cc12,1,0,0,37*
COC(=O)c1cc(Nc2cc(OC)cc(OC)c2)c2cc(C)ccc2n1,1,1,0,41*
OCc1cccc(-c2cnn3c(NCCc4cccnc4)ccnc23)c1,1,-1,1,89*
SMILES,MITF primary,GPR151 activ,FBW7 act,TEAD-YAP inh
CN=c1scc(-c2ccc(C)c(C)c2)n1/N=C/c1ccc(O)c(O)c1O,21,-2,-1,70*
CCCNc1nc(N2CCN(c3ccccn3)CC2)nc2c1ncn2-c1ccccc1,0,-1,0,40*
O=C(Nc1cccc(O)c1)c1cc(-c2ccc3c(c2)OCO3)on1,-1,-5,0,97*
Cc1ccc(C(=O)Nc2ccc3c(c2)OCO3)cc1,8,-5,0,44*
OCc1nn2c(c1Br)NC(c1ccc(Br)o1)CC2C(F)(F)F (configuration not stated),-3,1,0,3
Cc1cc(C)c(C(=O)/C=C/c2ccccn2)c(=O)[nH]1,12,-2,0,77*
CCCOc1ccc(C2NC(=O)NC(C)=C2C(=O)OCc2ccc(OC)cc2)cc1 (configuration not stated),-2,-1,0,58*
Cc1cccc(Oc2c(C(F)(F)F)oc3c(CN(C)Cc4ccccc4)c(O)ccc3c2=O)c1,-7,-1,0,2
CCc1ccc2oc(-c3cc(N)ccc3O)nc2c1,2,-4,1,38*
Cc1ccc(C(=O)N/C(=C/C=C\c2ccccc2)C(=O)NC2CCCCC2)cc1,10,0,1,13
CC(=O)c1cccc(-c2cnn3c(NCCc4ccccn4)ccnc23)c1,11,0,0,-37
Cc1cccc(CN2CCN(C(=O)c3cccc(Cl)c3)CC2)c1,42,1,0,9
COc1ccc(C2NC(=O)NC(C)=C2C(=O)OCc2ccc3c(c2)OCO3)cc1 (configuration not stated),-4,1,0,67*
Cc1oc(C)c2c(=O)cc(-c3ccc(O)c(O)c3)cc(O)c12,87*,0,-1,4
Cc1ccc(S(=O)(=O)N2c3ccc(C)cc3-c3ccccc3S2(=O)=O)cc1,-3,3,0,50*
Cc1cc(OCCCCN2CC(C)OC(C)C2)ccc1[N+](=O)[O-] (configuration not stated),40,2,0,12
Cn1ccnc1C1(O)CCN(C(=O)c2cccs2)CC1,1,1,0,13
Nc1c(C(=O)NCc2ccccc2)nnn1Cc1cccc(C(F)(F)F)c1,-11,0,0,48*
C=CCN1C(=O)/C(=C/c2ccc(OCc3cccc(C(=O)O)c3)cc2)C(=O)NC1=S,-2,-10,0,79*
O=[N+]([O-])c1ccc2c(ccn2C2OCC(O)C(O)C2O)c1 (configuration not stated),-3,0,0,2
CC(C)Oc1ccc(C(=O)NCc2ccccc2)cc1,12,-1,2.5*,-22
Cc1ccc(NC(=O)c2ccccc2Cl)cc1C,3,-4,0,-9
O=C(CNC1CC1)Nc1ccc(CN2CCCCC2)cc1,18,0,0,-3
CCN1CCN(Cc2ccc(NC(=O)Nc3ccc(OC)cc3)cc2)CC1,22,3,1,-33
Oc1ccc(CCNc2nc(Nc3cnccn3)nc3c2ncn3C2CCCCC2)cc1,-7,0,0,40*
SMILES,MITF primary,GPR151 activ,FBW7 act,TEAD-YAP inh
COc1ccc(S(=O)(=O)NCC2CCCN(C(=O)c3ocnc3C)C2)cc1 (configuration not stated),4,1,0,1
CCOC(=O)C1CCCc2c1[nH]c1ccc(Cl)cc21 (configuration not stated),12,2,1,39*
COc1ccc(N2CCn3c2nnc(C(=O)NCc2ccc(F)cc2)c3=O)cc1,6,2,2,-5
O=C(O)c1ccc(S(=O)(=O)c2ccc(F)cc2)c([N+](=O)[O-])c1,10,-1,0,-4
CN(Cc1ccccc1)c1nnc(NC(=O)NCc2ccccc2)s1,-3,1,0,47*
COc1ccc2cc3cc(C(=O)NCCCN4CCCCCC4)oc3nc2c1,-15,0,-1,-14
CNC(=O)c1ccccc1Nc1cc(Nc2ccc(N3CCC(N(C)C)C3)cc2OC)ncc1C#N (configuration not stated),9,-1,0,44*

# Compound activity (PubChem)
